Compound activity: PubChem BioAssay, National Center for Advancing Translational Sciences (NCATS)
IL1B secr inh – inhibitors of inflammasome signaling (IL-1 beta secretion). THP-1 LPS/ATP IL-1B secretion, AlphaLISA, 16 h; active compounds read low. activity change, % at 57.5 µM. 4.7% of 360,000 active; in the data active = activity change below about -50%; inconclusive = mostly about -30% to -49%; also: % is scaled to controls: 0 for no effect and ±100 for the full control effect
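THP-1 cells pretreated 1 hr with compounds (up to 57.5 uM final), then stimulated with LPS (250 ng/mL final) plus ATP (1.25 mM final); secreted IL-1B measured by AlphaLISA after 16 hr, decreased signal indicating inhibition.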
Gal4-VP16 FLuc – counter-screen for ROR gamma inhibitors: Gal4-VP16 reporter; Drosophila S2 Gal4-VP16 UAS-luciferase, luminescence, 20 h; Potency, µM (highest dose often 53.6 µM), for the others: at the highest dose activity, negative = inhibition, actives largely listed as inhibitors; 3.5% of 310,000 active;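 also: Gal4-VP16 expression switched on by copper sulfate through the metallothionein promoter; potency is read from the fitted curve at half-maximal effect; % is scaled to controls: 0 for no effect and ±100 for the full control effect; nearly all actives have a fitted effect of over 50% in size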
SW480 rereplic – DNA re-replication induction in SW480 cells | AID 624297 | SW480 DNA re-replication, Hoechst DNA content imaging, 48 h | Potency, µM (highest dose often 46.1 µM), for inactives: at the highest dose re-replication activation, actives largely listed as activators | 1.8% of 340,000 active; also: potency is read from the fitted curve at half-maximal effect; % of control where 0% means no effect; nearly all actives have a fitted effect of over 55% in size
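Image-based read-out: total Hoechst fluorescence of nuclei (405 nm excitation, 500-530 nm emission), with hits raising the fraction of high-intensity nuclei. SW480 colon cells incubated 48 hr with compounds at 37 C.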
RORgamma inh – ROR gamma (mouse) transcription inhibition; Drosophila S2 Gal4-RORgamma UAS-luciferase reporter, 20 h; 5.4% of 310,000 active; Potency, µM (series often up to 53.6 µM), without a hit: top-dose activity change, negative = inhibition, hits mostly inhibitors; P51450; AID 2551; also: potency is read from the fitted curve at half-maximal effect; % is scaled to controls: 0 for no effect and ±100 for the full control effect; nearly all actives have a fitted effect of over 60% in size
Target sequence (P51450 whole entry, looked up, the tested form may be a part): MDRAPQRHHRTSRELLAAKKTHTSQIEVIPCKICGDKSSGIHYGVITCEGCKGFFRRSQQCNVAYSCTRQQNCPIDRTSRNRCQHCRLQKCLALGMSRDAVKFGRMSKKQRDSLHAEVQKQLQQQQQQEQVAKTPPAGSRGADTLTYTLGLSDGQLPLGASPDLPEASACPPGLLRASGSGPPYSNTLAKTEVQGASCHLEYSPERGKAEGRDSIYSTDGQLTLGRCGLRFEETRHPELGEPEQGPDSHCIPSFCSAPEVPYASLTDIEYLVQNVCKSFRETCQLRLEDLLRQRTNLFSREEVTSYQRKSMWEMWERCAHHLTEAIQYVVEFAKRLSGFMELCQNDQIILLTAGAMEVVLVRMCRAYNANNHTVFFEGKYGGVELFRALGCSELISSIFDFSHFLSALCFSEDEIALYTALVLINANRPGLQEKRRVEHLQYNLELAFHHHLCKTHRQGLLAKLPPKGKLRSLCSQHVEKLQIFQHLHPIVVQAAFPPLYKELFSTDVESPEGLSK
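Schneider cells (Drosophila), stable Gal4 DBD–ROR gamma + UAS-luc; 1 hr cmpd preincubation; Cu2+ induction 700 uM final; 20 hr ambient; luminescence.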
MCF10A rereplic – inducers of DNA re-replication in MCF 10A breast cells. MCF 10A DNA re-replication, Hoechst nuclear intensity, 48 h. Potency, µM (series often up to 46.1 µM), for the others: at the top dose activity, positive = re-replication, actives largely listed as activators. 2.9% of 350,000 active. AID 624296; also: potency is read from the fitted curve at half-maximal effect; % of control where 0% means no effect; nearly all actives have a fitted effect of over 50% in size
Numbers without * were called inactive; [ ] = dose if it differs, or a comment. In the library only some 11% were active in any assay of this set; here they are far more common. Unless noted, calls follow the shape of the dose curve; as a rule, active = well fitted curve in the direction sought with a large enough effect; inconclusive = small, poorly fitted or top-dose-only effect, or another doubt; inactive = no such curve, though single readings can be large; an effect the other way counts as inactive or inconclusive.

Results for C[C@H](CO)N1C[C@H](C)[C@@H](CN(C)Cc2ccc(C(=O)O)cc2)Oc2ncc(-c3ccc(C(=O)N(C)C)cc3)cc2C1=O ?
IL1B secr inh: 19

How did COc1cc(C2SCC(=O)N2c2nnc(C34CC5CC(CC(C5)C3)C4)s2)cc(OC)c1OC (centres undefined) do in these assays?
IL1B secr inh: -55*; Gal4-VP16 FLuc: -13%; SW480 rereplic: -3%; RORgamma inh: -15%; MCF10A rereplic: -15%

How did CCC(=O)Nc1cccc(C(=O)N(Cc2ccccc2)Cc2ccccc2)c1 do in these assays?
IL1B secr inh: 3; Gal4-VP16 FLuc: 0%; SW480 rereplic: -37%; RORgamma inh: inconclusive; MCF10A rereplic: 0%

Results for O=C(CCN1C(=O)/C(=C\C=C\c2ccccc2)SC1=S)Nc1ccc(C(=O)O)cc1 ?
IL1B secr inh: -55*; Gal4-VP16 FLuc: inconclusive; SW480 rereplic: inconclusive; RORgamma inh: inconclusive; MCF10A rereplic: inconclusive

Results for N#Cc1ccccc1CSC1=NCCS1 ?
IL1B secr inh: -89*; Gal4-VP16 FLuc: -10%; SW480 rereplic: 23%; RORgamma inh: -3%; MCF10A rereplic: 4%

What do the screens show for `CCc1nc2ccccc2c(C(=O)OCc2nc3ccccc3c(=O)[nH]2)c1C`?
IL1B secr inh: -56*; SW480 rereplic: 12µM*; MCF10A rereplic: 21µM*

Results for CC1(C(=O)NCC2CC2)CCN1C(=O)C1(c2ccc(Cl)cc2)CC1 (centres undefined) ?
IL1B secr inh: 33

Results for Cc1ccc(C(=O)OCC(=O)Nc2cc(C(C)(C)C)nn2-c2ccccc2)c(O)c1 ?
IL1B secr inh: -23; SW480 rereplic: -58%; MCF10A rereplic: -3%

What do the screens show for `COC(=O)[C@@]1(Cc2ccc(F)cc2)[C@H]2c3cc(C(=O)N4CCCC4)n(CCc4c[nH]c5cc(F)ccc45)c3C[C@H]2CN1C(=O)c1ccccc1`?
Gal4-VP16 FLuc: 0%; RORgamma inh: 24%

How did Cc1ccccc1NC(=O)c1cccc(NC(=O)c2ccco2)c1 do in these assays?
IL1B secr inh: -16; Gal4-VP16 FLuc: 4%; SW480 rereplic: -12%; RORgamma inh: 27%; MCF10A rereplic: -2%

Results for Cc1cc(Nc2cccc(O)c2)c2ccccc2n1 ?
Gal4-VP16 FLuc: -3%; RORgamma inh: 11%

How did Cc1cc2nc(C3CCCN(C(=S)Nc4ccccc4)C3)[nH]c2cc1C (centres undefined) do in these assays?
IL1B secr inh: 60; Gal4-VP16 FLuc: inconclusive; SW480 rereplic: -2%; RORgamma inh: 13µM*; MCF10A rereplic: 1%

How did CC(=O)Nc1ccc(NC(=O)CNS(=O)(=O)c2ccc(C)cc2)cc1 do in these assays?
IL1B secr inh: 9; Gal4-VP16 FLuc: inconclusive; SW480 rereplic: -3%; RORgamma inh: 10µM*; MCF10A rereplic: -10%

Results for Cc1ccc(NC(=O)CCNC(=O)c2ccc(Br)cc2)cc1S(=O)(=O)N1CCCCCC1 ?
IL1B secr inh: 6; SW480 rereplic: -7%; MCF10A rereplic: inconclusive

Results for CC(C)(C)NC(=O)CN(c1cccc([N+](=O)[O-])c1)S(=O)(=O)c1ccccc1 ?
IL1B secr inh: 2; Gal4-VP16 FLuc: 0%; SW480 rereplic: 1%; RORgamma inh: -3%; MCF10A rereplic: -2%

What do the screens show for `C=CCn1c(=N)n(CC(=O)c2ccc(Br)s2)c2ccccc21`?
IL1B secr inh: -74*; Gal4-VP16 FLuc: 25%; SW480 rereplic: inconclusive; RORgamma inh: -17%; MCF10A rereplic: -4%

Results for O=C(C[n+]1cc(-c2ccccc2)n2c1CCCCC2)c1ccc(Cl)cc1 ?
IL1B secr inh: -76*; Gal4-VP16 FLuc: inconclusive; SW480 rereplic: -14%; RORgamma inh: 28%; MCF10A rereplic: -5%

How did CCN(CC)C(=O)C1=C(C)N(CCCOC)C(=O)C(CC(=O)NCCCN(C)C)C1 (centres undefined) do in these assays?
IL1B secr inh: 4

Results for S=c1[nH]nc(Nc2cccc(Cl)c2)s1 ?
IL1B secr inh: 40; Gal4-VP16 FLuc: -9%; SW480 rereplic: -3%; RORgamma inh: -38%; MCF10A rereplic: 1%

What do the screens show for `Cc1ccc(C)c(NC(=S)N2CCN(c3cccc(C(F)(F)F)c3)CC2)c1`?
IL1B secr inh: 15; Gal4-VP16 FLuc: 11µM*; SW480 rereplic: -10%; RORgamma inh: 4.5µM*; MCF10A rereplic: 256%[0.0737 µM]
